{"source": "PubChem BioAssay AID1347417", "about": "(National Center for Advancing Translational Sciences (NCATS), 2020)", "note": "Among all 120,000 compounds or so, about 5,300 (4.4%) were called active. About 22% were inconclusive and are not listed. Calls follow the shape of the dose curve; as a rule, active = well fitted inhibition curve with a large enough effect; inconclusive = small, poorly fitted or top-dose-only effect; inactive = no such curve, though single readings can be large or run the other way. The sample as a whole holds a higher share of actives than the screen did. Potency is read from the fitted curve at half-maximal effect.", "data": [{"assay": "qHTS Primary assay for Inhibitors of Plasmodium falciparum Dd2 growth in vitro; also: nearly all actives have a fitted effect of over 65% in size;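 as to activity, negative = inhibition: plate controls were DMSO vehicle for no effect and reference drug for full effect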", "details": "P. falciparum Dd2 growth, SYBR Green, 72 h; series mostly up to 28.9 µM; activity, negative = inhibition: at the top concentration", "method_in_brief": "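Infected erythrocytes (Dd2, 0.3% parasitemia, 2.5% hematocrit final) are added to compound in RPMI-1640/Albumax II medium, grown 72 h at 37C in low oxygen, then lysed with saponin/Triton-X containing SYBR Green and read by fluorescence.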", "values": [{"compound": "CN1C(=O)[C@@H]2C[C@@H](O)CN2C2(CN(Cc3cnc4ccccc4c3)C2)C1=O", "activity, negative = inhibition": "-5.31% [at 44.1 µM] (inactive)"}, {"compound": "CCOC(=O)c1[nH]ncc1CN1CCCC(Cc2ccc(F)cc2F)(C(=O)OCC)C1", "note": "(configuration not stated)", "activity, negative = inhibition": "-6.69% (inactive)"}, {"compound": "O=C(CSc1nccn1C1CCCC1)Nc1cc(C(F)(F)F)ccc1Cl", "Potency": "11.2 µM (active)"}, {"compound": "CCc1ccc(NC(=O)c2cnc3c(-c4ccccc4)c(C)nn3c2C)cc1", "activity, negative = inhibition": "28.5% (inactive)"}, {"compound": "Cc1oc2ncnc(N3CCCCC3)c2c1C(=O)N1CCN(c2cccc(Cl)c2)CC1", "outcome": "inactive"}, {"compound": "O=C(c1cn2ccsc2n1)N1CCn2nc(C(O)c3ccccc3)cc2C1", "note": "(configuration not stated)", "activity, negative = inhibition": "-8.57% (inactive)"}, {"compound": "COCC1CN(C(C)=O)CC12CCN(Cc1cccc(C#N)c1)CC2", "note": "(configuration not stated)", "activity, negative = inhibition": "9.9% (inactive)"}, {"compound": "Cc1ccc(C(=O)Nc2ccc3[nH]c(=O)c(=O)[nH]c3c2)cc1", "activity, negative = inhibition": "-15.3% (inactive)"}, {"compound": "COc1ccc(-c2ccc3ncc(Nc4ccc(C(F)(F)F)cc4)n3n2)cn1", "outcome": "inactive"}, {"compound": "O=C(Cn1nc2n(c1=O)CCCC2)Nc1ccc(Cl)cc1", "activity, negative = inhibition": "36.3% (inactive)"}, {"compound": "COc1ccc2c(CNCCc3ccccc3C)c(C(=O)O)n(Cc3ccccc3C)c2c1", "activity, negative = inhibition": "54.4% [at 5.79 µM] (inactive)"}, {"compound": "CC(C)N1CC[C@@H]2[C@H]1C(=O)NC[C@H](CCC(=O)NCc1ccccc1)N2C", "outcome": "inactive [at 44.1 µM]"}, {"compound": "CC(C)(C)C(=O)Cn1ccn2nc3c(c2c1=O)CCCC3", "activity, negative = inhibition": "-23.6% (inactive)"}, {"compound": "COc1ccc(-c2noc(CC3CCN(C(=O)Cc4ccc(C)cc4)CC3)n2)cc1", "activity, negative = inhibition": "-16% (inactive)"}, {"compound": "Cc1cccc(C(=O)N2CCC(OC3CCN(Cc4ccccc4)CC3)CC2)c1", "Potency": "3.98 µM (active)"}, {"compound": "COc1ccc(-c2noc(CC3CCN(C(=O)Cc4ccc(OC)c(OC)c4)CC3)n2)cc1", "Potency": "11.2 µM (active)"}, {"compound": "O=C1CC(c2ccccc2)N(C(=O)CNC(=O)C2CCC2)CCCCCN1", "note": "(configuration not stated)", "outcome": "inactive"}, {"compound": "CCOc1ccc(-c2cc3nc(C4CCN(C(=O)OC(C)(C)C)CC4)c(C(=O)Nc4cccc(CC)c4)cn3n2)cc1", "Potency": "7.94 µM (active)"}, {"compound": "CC(C)c1ccc2oc(-c3cc(NC(=O)c4cccs4)ccc3Cl)nc2c1", "outcome": "inactive; activator; fitted 0.8913 uM"}, {"compound": "CCn1ncc(N2CCC(NC(=O)CCOC)CC2)cc1=O", "activity, negative = inhibition": "14.1% (inactive)"}, {"compound": "O=C(CN1C(=O)C(c2ccccc2)=NC12CCCC2)N1CCN(c2ccccc2)CC1", "outcome": "inactive"}, {"compound": "CO[C@H]1C(=O)N(C2CCN(C(=O)c3ccncc3)CC2)[C@H]1c1ccncc1", "activity, negative = inhibition": "16.9% (inactive)"}, {"compound": "O=C(NCc1ccccc1)[C@@H]1Cc2nc[nH]c2CN1Cc1cccc(OC(F)(F)F)c1", "Potency": "10 µM (active)"}, {"compound": "CCc1ccc(CNC(=O)c2cc3c(=O)n(CC)c4ccccc4c3s2)cc1", "activity, negative = inhibition": "-2.37% (inactive)"}, {"compound": "CC(C)c1nc2nccc(-c3ccc4c(c3)OCCCO4)n2n1", "outcome": "inactive"}, {"compound": "O=C(Nc1ccc(C2(C(=O)N3CCCCCC3)CCC2)cc1)C1CC1", "outcome": "inactive"}, {"compound": "COc1ccc(-c2cn3c(n2)sc2cc(C(=O)Nc4ccc(F)cc4)ccc23)cc1", "outcome": "inactive"}, {"compound": "CCC(=O)Nc1ccc2nnc(-c3ccc(C(=O)Nc4ccc(OC)cc4)cc3)n2c1", "Potency": "0.708 µM (active)"}, {"compound": "O=C(Nc1ccc2ncnc(N3CCCCC3)c2c1)C1CCCCC1", "outcome": "inactive"}, {"compound": "COc1cc(C(=O)Nc2ccc(OCc3cc(=O)n4cc(C)sc4n3)cc2)cc(OC)c1OC", "activity, negative = inhibition": "14.6% (inactive)"}, {"compound": "CCC(CC)NC(=O)c1ccc(-c2nnc3ccc(NC(=O)C4CCC4)cn23)cc1", "Potency": "2.51 µM (active)"}, {"compound": "COC[C@@H]1CN(Cc2ccc(F)c(OC)c2)C[C@H]1C(=O)N(C)C", "activity, negative = inhibition": "-18.7% (inactive)"}, {"compound": "CCc1cc2c(-c3ccccc3)cc(=O)oc2c2c1OCN(Cc1ccc(C)cc1)C2", "Potency": "2.24 µM (active)"}, {"compound": "Cc1ccc(Cn2c(=O)n(Cc3nc(-c4ccccc4)no3)c(=O)c3cc4c(cc32)OCO4)cc1", "activity, negative = inhibition": "79.1% (inactive)"}, {"compound": "CCn1c2c(c(=O)n1Cc1ccccc1)CCN(C(=O)Cc1ccc3c(c1)OCO3)C2", "activity, negative = inhibition": "-4.73% [at 44.1 µM] (inactive)"}, {"compound": "Cc1ccc(CN2COc3cc(C)c4c(oc(=O)c5ccccc54)c3C2)cc1", "Potency": "1.12 µM (active)"}, {"compound": "COCCn1cc2c3c(cccc31)CN(C(=O)c1c(F)cccc1Cl)CC2", "activity, negative = inhibition": "-15.4% (inactive)"}, {"compound": "O=C(Nc1ccc(Cl)cc1)c1nc2c(o1)CCN(Cc1ccsc1)CC2", "outcome": "inactive [at 44.1 µM]"}, {"compound": "COCCn1ncc(N2CCC(NC(=O)C3CCC3)CC2)cc1=O", "outcome": "inactive"}, {"compound": "O=C(c1cccc2[nH]ccc12)N1C[C@@H](CO)[C@H](c2ccccn2)C1", "activity, negative = inhibition": "9.59% (inactive)"}, {"compound": "CN1CCC2(C1)CN(CC1CC1)c1ccc(C(=O)NC3CC3)cc12", "note": "(configuration not stated)", "outcome": "inactive [at 44.1 µM]"}, {"compound": "COc1ccc(CCNC(=O)c2ccc3c(c2)sc2nc(-c4ccc(C)cc4)cn23)cc1OC", "outcome": "inactive"}, {"compound": "CCOC(=O)c1ccccc1NC(=O)c1sc2nc(-c3ccc(F)cc3)cn2c1C", "activity, negative = inhibition": "93.4% (inactive)"}, {"compound": "CCN1CCN(CCCNC(=O)c2ccc3c(c2)sc2nc(-c4ccc(OC)cc4)cn23)CC1", "Potency": "3.16 µM (active)"}, {"compound": "COc1ccc(-c2cn3c(C)c(C(=O)Nc4cc(C)cc(C)c4)sc3n2)cc1", "activity, negative = inhibition": "-22.2% (inactive)"}, {"compound": "CCOc1ccc(CCNC(=O)c2ccc3c(c2)sc2nc(-c4ccc(F)cc4)cn23)cc1OCC", "Potency": "5.62 µM (active)"}, {"compound": "COc1ccc(-c2cn3c(n2)sc2cc(C(=O)Nc4ccccc4F)ccc23)cc1", "outcome": "inactive"}, {"compound": "Cc1cccc2nnc(N3CCN(C(=O)c4ccc(F)c(F)c4)CC3)n12", "activity, negative = inhibition": "-14.3% (inactive)"}, {"compound": "O=C(CCNc1c(-c2ccccc2)nc2cnccn12)N1CCC(N2CCCCC2)CC1", "outcome": "inactive"}, {"compound": "CCn1cc(-c2ccccc2)cc1C(=O)NCc1ccccn1", "outcome": "inactive"}, {"compound": "CCCCN1C(=O)c2ccccc2C(C(=O)NCCCOC)C12CCCCC2", "note": "(configuration not stated)", "activity, negative = inhibition": "-7.88% (inactive)"}, {"compound": "C=CCNC(=O)N1CC[C@H]2CC(=O)N(CC(N)=O)CC[C@H]2C1", "activity, negative = inhibition": "-18.1% [at 44.1 µM] (inactive)"}]}]}
